From PubChem BioAssay come the findings set out here.

The source made the active and inactive calls. Unless noted, how the calls were made is not given here.

Assay [1] is described as follows: liver-stage malaria parasite load reduction – cell-based, known kinase inhibitor set, luminescence, hepatoma host viability (AID 624392).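 Further: infected cells incubated roughly two days before readout.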 To be noted: Plasmodium liver stage in hepatoma cells, luciferase luminescence, concentration not given here; liver cell % of control: measured here: host liver cell viability; parasite % of control: stronger effect = lower value.
The nature of assay [2]: altered dexamethasone sensitivity, NF-kB reporter, cell-based, luciferase, IL-1B stimulus (AID 624486).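 On percent of negative control (+Dex): 100% = mean signal of vehicle control wells on the plate.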 To be noted: IL-1B + dexamethasone, luminescence; percent of negative control (+Dex): actives lie on both sides, concentration not given here; z-score: measured here: IL-1B alone, no Dex.
A short description of assay [3]: C. elegans survival during P. aeruginosa infection – whole organism (AID 651566).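 Further: tested at 14 µM; sign flipped so higher z means a lower ratio.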 Conditions: C. elegans killed by P. aeruginosa, survival ratio.
A short description of assay [4]: pro-inflammatory signaling induction in mouse macrophages – cell-based, murine, luminescence (AID 652131). To be noted: murine macrophage pro-inflammatory reporter, stronger effect = higher value.
A short description of assay [5]: inducers of IRF3 signaling, differentiated THP-1 – cell-based, PMA-stimulated THP-1, luminescence (AID 1053176). To be noted: PMA-differentiated THP-1, IRF3 reporter luminescence; stronger effect = higher value.
The nature of assay [6]: MELAS cybrid and Rieske KO viability enhancers – cell-based, MELAS cybrids, Rieske KO mouse fibroblasts, CellTiter-Glo, primary screen (AID 1508586;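 active means mean z-score across replicates of 1.96 or higher in either the MELAS or the Rieske mutant cell line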;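 further: z relative to plate mean and SD of compound and empty wells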). To be noted: low glucose. For orientation: In ATP-based viability assays light output follows the ATP content of the culture.
The nature of assay [7]: Wnt pathway potentiators raising nuclear beta-catenin – imaging, WNT3A-conditioned medium, mouse C2C12, NPC library, primary screen (AID 1117326; in the data active means nuclear beta-catenin stimulation mostly above about 4.2%, no sharp cut-off; inactive means mostly below about 10%). Conditions: stronger effect = higher value.
Assay [8] in a line: stimulators of insulin release from INS-1E, primary screen, cell-based, 5 mM glucose, NPC library (AID 1117329;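 active means compound raises insulin release from rat beta cells at 5 mM glucose, no numeric limit stated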). Conditions: rat INS-1E insulin secretion, at 10 µM, stronger effect = higher value.
Assay [9] in a line: growth inhibition of GSK3B-pretreated HCT116 cells – cell-based, CellTiter-Glo, 0.2 to 20 µM (AID 1117336;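 active means compounds lowering colon cancer cell viability after pretreatment blocking the GSK3B kinase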). To be noted: HCT116 viability after GSK3B inhibitor, at 20 µM, stronger effect = higher value.
A short description of assay [10]: inhibition of endothelial tube formation, primary screen, imaging, VEGF stimulated, CD31 staining, tube area, NPC library (AID 1117340;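 active means compound that reduces growth-factor-driven endothelial tube area in a mixed cell culture, no cutoff stated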). Conditions: VEGF-stimulated ADSC/ECFC co-culture, at 10 µM, stronger effect = higher value.
Assay [11] in a line: GLP1 release stimulators, primary, NCI-H716, NPC library (AID 1117341;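 active means compound raises GLP1 secretion from the human gut endocrine cells, with no numeric limit stated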). To be noted: NCI-H716 cells, at 10 µM, stronger effect = higher value.
Assay [12] in a line: HCT116 colon cancer cell growth inhibition, primary screen, CellTiter-Glo luminescence, NPC library (AID 1117342;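 active means compounds that lower survival of HCT116 colon cancer cells in the luminescence readout, no numeric limit stated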). Conditions: at 20 µM (top of the series).
Assay [13] in a line: reduced SW480 viability measured with CellTiter-Glo, NPC library, primary (AID 1117343;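 active means compounds that lower viability of the colon cancer cells in the luminescence readout, with no numeric limit stated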). To be noted: CellTiter-Glo luminescence; at 20 µM (top of the series).
The nature of assay [14]: NPC library primary testing for decreased DLD-1 cell viability via CellTiter-Glo (AID 1117346;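 active means compounds that lower survival of DLD-1 colon cancer cells in the luminescence readout, no cutoff given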). To be noted: DLD-1 viability, CellTiter-Glo luminescence; at 20 µM (top of the series).
The mark [15] stands for this setting: MELAS cybrid survival, CellTiter-Glo 48 h, stronger effect = higher value.
The mark [16] stands for this setting: Rieske KO mouse fibroblast survival, CellTiter-Glo 72 h.

`O=S1CCN(Cc2ccc(-c3ccc4ncnc(Nc5ccc(OCc6cccc(F)c6)c(Cl)c5)c4c3)o2)CC1` yielded a liver cell % of control in [1] of 103%. Besides, the parasite % of control in assay [1] was 99.6% (inactive). The percent of negative control (+Dex) in assay [2] was 74.5% (inactive). In addition, the z-score in [2] is -1.72; in assay [3], -0.375 (inactive); in assay [4], 13.5 (active); in assay [6] (setting [15]), 0.445 (inactive); in [6] (setting [16]) it was -0.225. Besides, in assay [5], the fraction signal is -0.007 (inactive).
As for `O=C(OCC(COC(=O)c1cccnc1)(COC(=O)c1cccnc1)COC(=O)c1cccnc1)c1cccnc1`, the nuclear beta-catenin stimulation in [7] (at 10 µM) is -0.6% (inactive); in assay [7] (stimulation, at 2 µM) it was -0.3%. In addition, in assay [8], the insulin secretion stimulation was 1.6% (inactive). Also, the viability decrease in assay [9] is -13.3% (inactive). In assay [10], the tube area decrease was -11.4% (inactive). Also, the GLP1 secretion stimulation in assay [11] was 0.8% (inactive). The inhibition of viability in assay [12] is 17.4% (inactive). Besides, the viability decrease (inhibition) in [13] was -4.3% (inactive); in [14], -2.7% (inactive).
In turn, `N#Cc1c(NC(=O)c2ccc(F)c3ccccc23)sc2c1CCCC2` gave a liver cell % of control in assay [1] of 93.8%. Moreover, the parasite % of control in assay [1] is 163% (inactive). The percent of negative control (+Dex) in [2] was 118% (inactive). Moreover, the z-score was 0.625 in [2]; 1.47 (inactive) in assay [3]; -1.25 (inactive) in assay [4]; -0.605 (inactive) in assay [6] (setting [15]); 0.108 in [6] (setting [16]). For the same molecule, in [5], the fraction signal is 0.0065 (inactive).
In the case of `CS(=O)(=O)c1ccc(Oc2nccc(-c3c(-c4ccc(F)cc4)ncn3C3CCNCC3)n2)cc1`, in [1], the liver cell % of control came to 78.7%. Also, the parasite % of control in assay [1] is 128% (inactive). Moreover, in [2], the percent of negative control (+Dex) was 92% (inactive). The z-score in [2] is 0.015; in [3] it was -0.505 (inactive); in assay [4] it was -0.16 (inactive); in assay [6] (setting [15]), -0.0537 (inactive); in assay [6] (setting [16]), -0.376. The fraction signal in assay [5] is -0.008 (inactive).
In [1], `O=C1NC(=O)C(c2cccc([N+](=O)[O-])c2)=C1Nc1cc(Cl)c(O)c(Cl)c1` came in with a liver cell % of control of 108%. Also, the parasite % of control in [1] is 92.3% (inactive). In addition, in assay [2], the percent of negative control (+Dex) was 80.5% (inactive). Also, the z-score in assay [2] is -0.485; in [3] it was 0.045 (inactive); in assay [4], 0.634 (inactive); in assay [6] (setting [15]), -0.803 (inactive); in [6] (setting [16]), -0.48. Also, the fraction signal in [5] is -0.003 (inactive).
Regarding `Cc1ccc(S(=O)(=O)NC(=O)NC2CCCCC2)cc1`, the nuclear beta-catenin stimulation in [7] (at 10 µM) was 0.6% (inactive); in assay [7] (stimulation, at 2 µM), 0.3%. Besides, the insulin secretion stimulation in assay [8] was 26.7% (active). For the same molecule, the viability decrease in [9] was -13% (inactive). Besides, the tube area decrease in assay [10] was -13.1% (inactive). For the same molecule, the GLP1 secretion stimulation in assay [11] was -5.7% (inactive). In assay [12], the inhibition of viability was 0.6% (inactive). Besides, the viability decrease (inhibition) is 17.6% (inactive) in assay [13] and -1.8% (inactive) in [14].
Turning to `COC(=O)C1=C(C)NC(C)=C(C(=O)OCCc2ccc(N3CCN(C(c4ccccc4)c4ccccc4)CC3)cc2)C1c1cccc([N+](=O)[O-])c1` (stereo unspecified), the nuclear beta-catenin stimulation in [7] (at 10 µM) was 2.5% (inactive); in [7] (stimulation, at 2 µM) it was 0.7%. Further, in assay [8], the insulin secretion stimulation is 0% (inactive). Moreover, in assay [9], the viability decrease is 14.1% (inactive). In assay [10], the tube area decrease was 44.2% (active). For the same molecule, in assay [11], the GLP1 secretion stimulation is -3.4% (inactive). For the same molecule, the inhibition of viability in [12] was 32.3% (inactive). For the same molecule, the viability decrease (inhibition) is 39.1% (inactive) in [13] and -1.2% (inactive) in assay [14].
In the case of `Cc1ccccc1N1CCN(CCc2nnc3n2CCCC3)CC1`, the nuclear beta-catenin stimulation in assay [7] (at 10 µM) is -0.3% (inactive); in assay [7] (stimulation, at 2 µM) it was 0%. Also, in [8], the insulin secretion stimulation is 0.9% (inactive). For the same molecule, the viability decrease in [9] was 25.8% (inactive). The tube area decrease in [10] is -13.2% (inactive). Further, the GLP1 secretion stimulation in assay [11] was 0.9% (inactive). In assay [12], the inhibition of viability was 6.7% (inactive). Besides, the viability decrease (inhibition) in assay [13] is 4.9% (inactive); in assay [14], 7.3% (inactive).
As for `Cc1ccc(-c2ccccc2C#N)cc1`, the nuclear beta-catenin stimulation in assay [7] (at 10 µM) is 1.4% (inactive); in assay [7] (stimulation, at 2 µM), 6.2%. The insulin secretion stimulation in assay [8] is 0.25% (inactive). In assay [9], the viability decrease is 3.2% (inactive). The tube area decrease in assay [10] was -5.1% (inactive). Besides, in [11], the GLP1 secretion stimulation was 2.4% (inactive). In addition, the inhibition of viability in [12] was -1.3% (inactive). Moreover, the figures for the viability decrease (inhibition) in assay [13] and in assay [14] were -24.5% (inactive) and -11% (inactive), respectively.
